# Test results: PubChem BioAssay (Tox21)
# Inconclusive results are not listed. A number with no mark means an inactive call. Calls of active or inactive are those of the source. Unless noted, the call rests on the fitted dose curve; in most records, active means well fitted cell-killing curve with a large enough effect in the repeat runs; inconclusive means weak or mixed curves, or effect the other way; inactive means flat fitted curve, though single readings scatter.
# Target: Estrogen receptor beta (Homo sapiens) (UniProt Q92731)
# Sequence (Q92731 whole entry, looked up): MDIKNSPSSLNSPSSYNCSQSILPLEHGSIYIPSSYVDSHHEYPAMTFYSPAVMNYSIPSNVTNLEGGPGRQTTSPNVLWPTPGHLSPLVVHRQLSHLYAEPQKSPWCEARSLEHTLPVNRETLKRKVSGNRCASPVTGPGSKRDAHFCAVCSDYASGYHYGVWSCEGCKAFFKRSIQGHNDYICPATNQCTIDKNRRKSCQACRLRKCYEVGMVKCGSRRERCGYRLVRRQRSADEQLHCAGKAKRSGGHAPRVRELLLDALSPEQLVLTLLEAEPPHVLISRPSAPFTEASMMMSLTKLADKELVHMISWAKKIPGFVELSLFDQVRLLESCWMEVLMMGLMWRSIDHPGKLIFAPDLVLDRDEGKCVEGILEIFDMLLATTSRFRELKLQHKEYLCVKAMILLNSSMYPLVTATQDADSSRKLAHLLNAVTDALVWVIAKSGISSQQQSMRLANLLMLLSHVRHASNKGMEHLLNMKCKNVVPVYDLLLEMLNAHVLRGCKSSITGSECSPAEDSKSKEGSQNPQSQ
# Assay: qHTS assay to identify small molecule antagonists of the estrogen receptor beta (ER-beta) signaling pathway (AID 1259378; active means well fitted inhibition curve with a large enough effect in the signal ratio in the repeat runs, not every such curve was filed as active; the % refers to the signal ratio)
# Details: ER-beta-UAS-bla HEK293T, beta-lactamase FRET ratio, 16 h; series mostly up to 92.4 µM; activity, negative = inhibition: at the top concentration
# How it was run: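 ER-beta-UAS-bla HEK293T (GripTite) cells in 2% charcoal-stripped FBS medium were preincubated 6 hr at 37C, dosed with compound, then stimulated with 1 nM E2 (final) for 16 hr; beta-lactamase reporter read by B/G FRET fluorescence after 2 hr substrate loading.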
# On the % scale 0 is the no-effect control and ±100 the full control effect; potency means the concentration at half of the fitted maximal effect.
SMILES,Potency,"activity, negative = inhibition"
CN1CCC[C@@H]1CCO[C@](C)(c1ccccc1)c1ccc(Cl)cc1,18.8 µM (active),–
COCCOc1cc2cc(C(=O)NC3CCN(C(C)C)CC3)n(CC(=O)Nc3ccc(Cl)cn3)c2cn1,–,1.84%
CCC(CC)C(C)CCOC(C)=O (stereo not given),–,6.48%
CC(CCc1ccccc1)NCC(O)c1ccc(O)c(C(N)=O)c1 (stereo not given),–,-2.31%
CCc1cccc(CC)c1NC(=O)CN(CC(=O)O)CC(=O)O,–,3.91% [at 42.5 µM]
CC(C)(C)CC(C)(C)c1ccc(Nc2ccc(C(C)(C)CC(C)(C)C)cc2)cc1,–,-7.19% [at 8.39 µM]
O=C(O)c1ccc2cc(C(=O)O)ccc2c1,–,-0.825%
Sc1nc2ccccc2s1,–,0.388%
C#C[C@]1(O)CC[C@H]2[C@@H]3[C@H](C)CC4=C(CCC(=O)C4)[C@H]3CC[C@@]21C,–,5.88% [at 42.5 µM]
CCCC1CCC(=O)CC1,–,7.15%
CCCC(=O)OC(C)(C)Cc1ccccc1,–,15.7%
c1ccc(SSc2ccccc2)cc1,–,-18.5%
O=C1c2ccccc2C(=O)N1SC1CCCCC1,–,-18.4%
Cc1nc(-c2ccc(Cl)cc2)oc1COC(C)(C)C(=O)O,–,-11.8% [at 42.5 µM]
O=S(=O)(O)c1ccc(N=Nc2c(O)ccc3ccccc23)cc1,–,-17.5%
O=C1CCCCCCCCCCCCCCCO1,–,11.7%
CC/C=C\CCCCCO,–,0.707%
Cc1cccc2cccnc12,–,0.767%
COc1cccc(OC)c1C(=O)O,–,-1.82%

SMILES,Potency,"activity, negative = inhibition"
O=C(/C=C/c1ccc(O)c(O)c1)O[C@@H](C(=O)O)[C@@H](OC(=O)/C=C/c1ccc(O)c(O)c1)C(=O)O,–,0.988%
CCc1ccc(Br)cc1,–,-0.43%
CCCCOC(=O)CC,–,4.15%
CCCC(=O)OCCc1ccccc1,–,8.95%
C=CCn1c(=O)n(CC=C)c(=O)n(CC=C)c1=O,–,5.35%
CCn1c2ccccc2c2cc([N+](=O)[O-])ccc21,–,3.88%
COc1ccc(NC(=O)CC(C)=O)cc1,–,9.81%
Cc1cc(-c2ccc(N=Nc3cc(S(=O)(=O)O)c4ccccc4c3N)c(C)c2)ccc1N=Nc1cc(S(=O)(=O)O)c2ccccc2c1N,–,-22.3%
NC(=O)c1cccc([N+](=O)[O-])c1,–,2.63%
CCCCC(CC)CN1CN(CC(CC)CCCC)CC(C)(N)C1 (stereo not given),–,-6.36% [at 42.5 µM]
OCC(F)(F)F,–,15.6%
CCCCCC/C=C\CCCCCCCC(=O)O,–,19.6%
CCC(=O)OC(=O)CC,–,-5.93%
C=CCCC(=O)/C=C/C1C(C)=CCCC1(C)C (stereo not given),–,5.27%
COC(C)=O,–,-0.0697%
OC12N=C(c3ccccc3)SC1Cc1cc(Cl)ccc12 (stereo not given),61.1 µM (active),–
CCCCOC(=O)CO,–,-0.56%
O=[N+]([O-])c1ccc(F)c(Cl)c1,–,5.76%
Oc1ccccc1O,–,-15.9%

# Tested on: not listed separately
# Assay: qHTS assay to identify small molecule agonists of the androgen receptor (AR) signaling pathway in the presence of an antagonist - cell viability counter screen (AID 1259379); further: nearly all actives have a fitted effect of over 25% in size;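 on activity change, negative = cytotoxicity: MDA-kb2 human breast cancer cells carrying an MMTV luciferase reporter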
# Details: MDA-kb2 viability, CellTiter-Fluor, 16 h; series mostly up to 92.4 µM; activity change, negative = cytotoxicity: at the top concentration
# How it was run: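 In MDA-kb2 cells (human breast carcinoma, MMTV-luciferase), compounds at 15 concentrations plus 3.0uM nilutamide; 16 hr, 37C, 0% CO2; CellTiter-Fluor fluorescence read for viability.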
SMILES,Potency,"activity change, negative = cytotoxicity"
CN1CCC[C@@H]1CCO[C@](C)(c1ccccc1)c1ccc(Cl)cc1,29.8 µM (active),–
COCCOc1cc2cc(C(=O)NC3CCN(C(C)C)CC3)n(CC(=O)Nc3ccc(Cl)cn3)c2cn1,–,3.05%
CCC(CC)C(C)CCOC(C)=O (stereo not given),–,3.93%
CC(CCc1ccccc1)NCC(O)c1ccc(O)c(C(N)=O)c1 (stereo not given),–,1.61%
CCc1cccc(CC)c1NC(=O)CN(CC(=O)O)CC(=O)O,–,-0.0699% [at 42.5 µM]
CC(C)(C)CC(C)(C)c1ccc(Nc2ccc(C(C)(C)CC(C)(C)C)cc2)cc1,–,1.22% [at 8.39 µM]
O=C(O)c1ccc2cc(C(=O)O)ccc2c1,–,1.9%
Sc1nc2ccccc2s1,–,0.195%
C#C[C@]1(O)CC[C@H]2[C@@H]3[C@H](C)CC4=C(CCC(=O)C4)[C@H]3CC[C@@]21C,–,0.485% [at 42.5 µM]
CCCC1CCC(=O)CC1,–,-2.21%
CCCC(=O)OC(C)(C)Cc1ccccc1,–,-0.0405%
c1ccc(SSc2ccccc2)cc1,–,-10.5%
O=C1c2ccccc2C(=O)N1SC1CCCCC1,inactive,–
Cc1nc(-c2ccc(Cl)cc2)oc1COC(C)(C)C(=O)O,–,-2.37% [at 42.5 µM]
O=S(=O)(O)c1ccc(N=Nc2c(O)ccc3ccccc23)cc1,27.3 µM (active),–
O=C1CCCCCCCCCCCCCCCO1,–,0.694%
CC/C=C\CCCCCO,–,0.45%
Cc1cccc2cccnc12,–,2.12%
COc1cccc(OC)c1C(=O)O,–,0.838%

SMILES,Potency,"activity change, negative = cytotoxicity"
O=C(/C=C/c1ccc(O)c(O)c1)O[C@@H](C(=O)O)[C@@H](OC(=O)/C=C/c1ccc(O)c(O)c1)C(=O)O,–,-12.1%
CCc1ccc(Br)cc1,–,1.85%
CCCCOC(=O)CC,–,3.29%
CCCC(=O)OCCc1ccccc1,–,-0.488%
C=CCn1c(=O)n(CC=C)c(=O)n(CC=C)c1=O,–,-4.37%
CCn1c2ccccc2c2cc([N+](=O)[O-])ccc21,–,-3.72%
COc1ccc(NC(=O)CC(C)=O)cc1,–,4.06%
Cc1cc(-c2ccc(N=Nc3cc(S(=O)(=O)O)c4ccccc4c3N)c(C)c2)ccc1N=Nc1cc(S(=O)(=O)O)c2ccccc2c1N,3.88 µM (active),–
CCCCC(CC)CN1CN(CC(CC)CCCC)CC(C)(N)C1 (stereo not given),21.1 µM (active),–
OCC(F)(F)F,–,-0.741%
CCCCCC/C=C\CCCCCCCC(=O)O,–,-1.55%
CCC(=O)OC(=O)CC,–,1.34%
C=CCCC(=O)/C=C/C1C(C)=CCCC1(C)C (stereo not given),–,-2.04%
COC(C)=O,–,0.126%
OC12N=C(c3ccccc3)SC1Cc1cc(Cl)ccc12 (stereo not given),–,-2.81%
CCCCOC(=O)CO,–,3.05%
O=[N+]([O-])c1ccc(F)c(Cl)c1,–,1.79%
Oc1ccccc1O,inactive,–
